Inconclusive results are not listed. Active and inactive are the calls of the source. Unless noted, the call rests on the fitted dose curve; in most records, active means well fitted curve in either direction with a large enough effect (not every such curve was filed as active); inconclusive means small, poorly fitted or top-dose-only effect, or another doubt; inactive means flat fitted curve, though single readings scatter.
What was measured:
[1] = biological target: Lysosomal acid glucosylceramidase (Homo sapiens) (UniProt P04062); assay: Glucocerebrosidase-p2 (AID 348; in the data active means potency below about 10 µM; further: potency means the concentration at half of the fitted maximal effect); conditions: purified GBA, blue fluorogenic substrate, 40 min
Outline: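 Normal human glucocerebrosidase (0.2 nM) with blue fluorogenic substrate (80 uM final) in citrate/phosphate pH 5.9 with 10mM sodium taurocholate, 0.01% tween-20; 40 min RT, NaOH/glycine stop; fluorescence Ex 365/Em 440; AC50 from a titration from 0.6 nM upwards.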

[2] = AP1 Signaling Pathway (AID 357); conditions: ME-180 AP-1-bla reporter, EGF-induced, beta-lactamase ratio, 5 h; at 7.69 µM (top of the series) unless noted;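 further: ME-180 reporter cells stimulated with EGF at its EC50 level; on the % scale 0 is the no-effect control and ±100 the full control effect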
Outline: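 AP-1-bla ME-180 cells, Opti-MEM + 0.5% dialyzed FBS, plated overnight 37 °C. Cpd titration + EC50 EGF, 5 h 37 °C. CCF4 2.5 h RT; ex 405, em 460/530 ratio → %activity, AC50.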

[3] = biological target: Cytochrome P450 1A2 (Homo sapiens) (UniProt P05177); assay: p450-cyp1a2 (AID 410; calls by dose curve; further: potency means the concentration at half of the fitted maximal effect;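 on activity change, negative = inhibition: -100% = full effect of reference inhibitor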); conditions: recombinant CYP1A2, luciferin-ME demethylation, luminescence; series mostly up to 57 µM
Outline: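 O-Demethylation of luciferin 6' methyl ether by human CYP1A2 is monitored as luciferase luminescence. Substrate sits at Km (100uM); enzyme is 20nM. Values are scaled to 57 uM furafylline as maximal inhibition.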

[4] = Stat Signaling Pathway (AID 446); conditions: ME-180 SIE beta-lactamase reporter, IL-6 stimulated, 5 h; at 7.69 µM (top of the series) unless noted;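 further: ME-180 cervical cancer cells given 40 pM IL-6 alongside compound; SIE-controlled beta-lactamase reporter measured as 460/530 nm FRET emission ratio; on the % scale 0 is the no-effect control and ±100 the full control effect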
Outline: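 Normalization used AC90 stimulation (300 pM IL-6) and AC90 inhibition (125 nM pan-JAK inhibitor at 40 pM IL-6). The underlying signal is SIE-driven beta-lactamase in ME-180 cells after 5 h IL-6 exposure with compound.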

[5] = biological target: Glucocorticoid receptor (Homo sapiens) (UniProt P04150); assay: GR-EFC Redistribution (AID 451; calls by dose curve; further: potency means the concentration at half of the fitted maximal effect); conditions: CHO-K1 GR-EFC translocation, beta-gal luminescence, 2 h
Outline: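 CHO-K1 cells stably expressing nuclear-localized β-gal enzyme acceptor and GR fused C-terminally to the enzyme donor fragment; ligand-driven nuclear translocation restores β-gal by complementation. Compounds titrated up to 46 uM final, 2 h at 37 °C; luminescence read.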

[6] = biological target: Mitogen-activated protein kinase 10 (Mus musculus) (UniProt Q61831); assay: JNK3 AlphaScreen Assay (AID 530); conditions: JNK3 lysate, c-Jun phosphorylation; series mostly up to 57.1 µM;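 further: kinase came from lysate of stimulated human HepG2 cells; signal reports phosphorylation of biotinylated GST-cJun 1-79 at Ser73 with 10 µM ATP; on the % scale 0 is the no-effect control and ±100 the full control effect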
Outline: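 Phosphorylation of biotinylated GST-cJun(1-79) at Ser73 is measured by AlphaScreen proximity luminescence. Enzyme is JNK3 in HepG2 lysates activated with interleukin-1beta and tumor necrosis factor alpha; ATP is 10 uM final.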

[7] = biological target: 3',5'-cyclic-AMP phosphodiesterase 4B (Homo sapiens) (UniProt Q07343); assay: qHTS Assay for Inhibitors of PDE-IV (AID 607; active means well fitted activation curve with a large enough effect in the main read-out, with a control signal flat, not every such curve was filed as active; further: % of control where 0% means no effect); conditions: HEK293 ACTOne CNG channel cells, membrane potential fluorescence; series mostly up to 22.9 µM
Outline: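 HEK293 ACTOne cells with CNG channel (1000/well), endogenous PDE4; membrane potential dye, compounds up to 22.9 uM final. Fluorescence Ex 535/Em 590; RO 20-1724 (100 uM final) as reference.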

[8] = biological target: Cytochrome P450 3A4 (Homo sapiens) (UniProt P08684); assay: qHTS Assay for Activators of Cytochrome P450 3A4 (AID 885; active means well fitted curve in the direction sought with a large enough effect; an effect the other way counts as inactive or inconclusive; further: nearly all actives have a fitted effect of over 65% in size; further: potency means the concentration at half of the fitted maximal effect); conditions: recombinant CYP3A4, Luciferin-PPXE luminescence, 60 min; series mostly up to 57.1 µM
Outline: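 Human CYP3A4 dealkylates Luciferin-PPXE to luciferin, which luciferase detection converts to light. Substrate was at its KM (25uM), buffer 200mM KPO4, reaction 60 min at RT.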

[9] = qHTS Assay for Lipid Storage Modulators (AID 1519; calls by dose curve); conditions: Drosophila S3 cells, BODIPY lipid droplet/cell ratio, laser cytometry, cells loaded with oleic acid; for activity change, negative = inhibition: at 57.5 µM (top of the series)
Outline: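 Cells seeded at 5,000 per well were treated with compounds over a concentration series and loaded with oleic acid (400 uM, as added). Lipid droplet fluorescence (488 nm excitation, 500-530 nm channel) was read by laser-scanning cytometry and normalized to 20 uM Triacsin C.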

[10] = Primary qHTS for small molecule stabilizers of the endoplasmic reticulum resident proteome: Secreted ER Calcium Modulated Protein (SERCaMP) assay (AID 1508630; active means well fitted curve in the direction sought with a large enough effect; an effect the other way counts as inactive or inconclusive; further: on the % scale 0 is the no-effect control and ±100 the full control effect); conditions: SH-SY5Y GLuc-SERCaMP (Gaussia luciferase released on ER calcium loss) secretion, thapsigargin, luminescence; series mostly up to 38.4 µM
Outline: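 The SH-SY5Y reporter protocol was run at 3 concentrations up to 38.3 uM (primary) or 11 concentrations (follow-up): 16 h compound, 100 nM thapsigargin for 4 h, then extracellular luciferase luminescence.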

[11] = biological target: Cytochrome P450 3A4 (Homo sapiens) (UniProt P08684); assay: qHTS Assay for Inhibitors and Substrates of Cytochrome P450 3A4 (AID 884; active means well fitted curve in the direction sought with a large enough effect; an effect the other way counts as inactive or inconclusive; further: nearly all actives have a fitted effect of over 50% in size; further: potency means the concentration at half of the fitted maximal effect); conditions: recombinant CYP3A4, Luciferin-PPXE luminescence; series mostly up to 57.1 µM
Outline: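 Luminescent readout of luciferin produced by CYP3A4 (20 nM) dealkylation of Luciferin-PPXE, 25 uM (its KM). NADPH-driven reaction ran 60 min at RT after 10 min compound preincubation; data scaled to 57 uM ketoconazole as 100% inhibition.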

[12] = biological target: Cytochrome P450 2D6 (Homo sapiens) (UniProt P10635); assay: qHTS Assay for Inhibitors and Substrates of Cytochrome P450 2D6 (AID 891; active means well fitted curve in the direction sought with a large enough effect; an effect the other way counts as inactive or inconclusive; further: potency means the concentration at half of the fitted maximal effect; nearly all actives have a fitted effect of over 60% in size); conditions: recombinant CYP2D6, luciferin-ME EGE luminescence; series mostly up to 57.1 µM
Outline: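 Luminescent read-out of luciferin formed by 5 nM human CYP2D6 demethylating 30 uM Luciferin-ME EGE (Km level) over 60 min at room temperature after NADPH regeneration addition. Data normalized to full inhibition by 1.43 uM quinidine.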

[13] = biological target: Cytochrome P450 2C19 (Homo sapiens) (UniProt P33261); assay: qHTS Assay for Inhibitors and Substrates of Cytochrome P450 2C19 (AID 899; active means well fitted curve in the direction sought with a large enough effect; an effect the other way counts as inactive or inconclusive; further: potency means the concentration at half of the fitted maximal effect; nearly all actives have a fitted effect of over 60% in size); conditions: recombinant CYP2C19, luciferin-H EGE luminescence; series mostly up to 57.1 µM
Outline: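 NADPH-dependent conversion of Luciferin-H EGE (10uM, at KM) by 5nM enzyme in 50mM KPO4, 60 min at 37C following 10 min compound preincubation. Stopped with luciferin detection buffer; luminescence read after 20 min.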

[14] = biological target: Cytochrome P450 2C9 (Homo sapiens) (UniProt P11712); assay: qHTS Assay for Inhibitors and Substrates of Cytochrome P450 2C9 (AID 883; active means well fitted curve in the direction sought with a large enough effect; an effect the other way counts as inactive or inconclusive; further: on the % scale 0 is the no-effect control and ±100 the full control effect; nearly all actives have a fitted effect of over 60% in size); conditions: recombinant CYP2C9, luciferin-H luminescence, 60 min; series mostly up to 57.1 µM
Outline: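 A luminogenic readout tracked human CYP2C9 (10nM) converting deoxyluciferin (100uM, at KM) in 25mM KPO4 during 60 min at 37C with regenerated NADPH. Values normalized to 57uM sulphaphenazole as complete inhibition.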

[15] = qHTS Assay for Identification of Small Molecule Agonists for Hypoxia Response Element Signaling Pathway (AID 914; active means well fitted activation curve with a large enough effect in the signal ratio, with a control signal flat, not every such curve was filed as active; the % refers to the signal ratio; further: % of control where 0% means no effect); conditions: ME-180 (cervical carcinoma) HRE-bla reporter, beta-lactamase ratio, CoCl2, 17 h; activation: stronger effect = higher value
Outline: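 HRE-bla ME-180 assay for agonist-like enhancement of an EC50 CoCl2 stimulus: 17 h at 37 degrees Celsius, CCF4 for 2.5 h, ratiometric 460/530 nm signal converted to %Activity and fitted to AC50.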

[16] = measured here: cell count channel max response
[17] = measured here: lipid channel max response

Sequence of Lysosomal acid glucosylceramidase (Homo sapiens) (P04062 whole entry, looked up): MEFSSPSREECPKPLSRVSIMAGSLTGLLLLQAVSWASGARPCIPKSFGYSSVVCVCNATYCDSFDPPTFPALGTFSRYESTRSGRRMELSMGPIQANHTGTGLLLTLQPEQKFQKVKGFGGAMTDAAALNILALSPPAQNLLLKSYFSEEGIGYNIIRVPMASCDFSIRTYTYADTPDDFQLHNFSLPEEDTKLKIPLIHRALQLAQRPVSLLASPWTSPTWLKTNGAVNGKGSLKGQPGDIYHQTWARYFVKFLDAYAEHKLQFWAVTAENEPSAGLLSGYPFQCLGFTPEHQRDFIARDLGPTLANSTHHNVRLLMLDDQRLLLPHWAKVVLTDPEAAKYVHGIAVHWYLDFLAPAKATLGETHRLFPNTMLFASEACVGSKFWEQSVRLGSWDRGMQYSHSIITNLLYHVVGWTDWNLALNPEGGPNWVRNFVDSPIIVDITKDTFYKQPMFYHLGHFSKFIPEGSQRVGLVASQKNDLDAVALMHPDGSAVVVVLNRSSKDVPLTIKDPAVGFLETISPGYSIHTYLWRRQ
Sequence of Glucocorticoid receptor (Homo sapiens) (P04150 whole entry, looked up, the tested form may be a part): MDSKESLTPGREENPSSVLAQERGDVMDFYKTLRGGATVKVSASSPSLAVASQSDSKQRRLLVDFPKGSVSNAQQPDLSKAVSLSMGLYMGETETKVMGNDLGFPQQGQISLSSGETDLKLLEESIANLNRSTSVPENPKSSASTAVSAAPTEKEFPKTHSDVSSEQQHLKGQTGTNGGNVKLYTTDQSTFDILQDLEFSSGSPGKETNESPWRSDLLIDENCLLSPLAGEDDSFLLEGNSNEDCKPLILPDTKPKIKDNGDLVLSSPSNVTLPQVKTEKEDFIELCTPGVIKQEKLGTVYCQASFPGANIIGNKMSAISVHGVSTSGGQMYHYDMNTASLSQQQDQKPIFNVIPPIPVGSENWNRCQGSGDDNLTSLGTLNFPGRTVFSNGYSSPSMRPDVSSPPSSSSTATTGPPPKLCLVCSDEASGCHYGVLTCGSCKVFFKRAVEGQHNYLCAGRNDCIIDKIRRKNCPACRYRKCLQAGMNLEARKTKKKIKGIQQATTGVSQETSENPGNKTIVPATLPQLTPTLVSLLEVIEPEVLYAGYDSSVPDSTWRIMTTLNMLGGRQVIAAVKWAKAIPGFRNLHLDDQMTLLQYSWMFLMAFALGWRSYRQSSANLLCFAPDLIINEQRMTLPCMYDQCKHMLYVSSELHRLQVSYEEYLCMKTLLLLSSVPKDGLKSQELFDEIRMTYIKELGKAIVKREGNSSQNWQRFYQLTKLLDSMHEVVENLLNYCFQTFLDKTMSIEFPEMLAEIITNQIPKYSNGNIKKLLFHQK
Sequence of Cytochrome P450 3A4 (Homo sapiens) (P08684 whole entry, looked up): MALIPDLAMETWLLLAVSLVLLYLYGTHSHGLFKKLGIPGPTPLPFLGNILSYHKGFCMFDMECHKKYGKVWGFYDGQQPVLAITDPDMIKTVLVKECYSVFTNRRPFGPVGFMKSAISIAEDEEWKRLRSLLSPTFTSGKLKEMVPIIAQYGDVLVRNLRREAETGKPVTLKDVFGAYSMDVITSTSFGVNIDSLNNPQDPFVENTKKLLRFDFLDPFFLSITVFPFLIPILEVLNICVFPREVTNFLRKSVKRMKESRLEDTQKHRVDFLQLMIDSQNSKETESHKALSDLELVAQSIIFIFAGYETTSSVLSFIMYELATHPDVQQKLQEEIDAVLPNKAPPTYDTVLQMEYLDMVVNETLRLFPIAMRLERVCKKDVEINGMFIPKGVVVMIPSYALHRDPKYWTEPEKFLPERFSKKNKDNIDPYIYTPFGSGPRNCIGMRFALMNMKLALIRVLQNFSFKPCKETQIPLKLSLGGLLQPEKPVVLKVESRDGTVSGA
Sequence of 3',5'-cyclic-AMP phosphodiesterase 4B (Homo sapiens) (Q07343 whole entry, looked up): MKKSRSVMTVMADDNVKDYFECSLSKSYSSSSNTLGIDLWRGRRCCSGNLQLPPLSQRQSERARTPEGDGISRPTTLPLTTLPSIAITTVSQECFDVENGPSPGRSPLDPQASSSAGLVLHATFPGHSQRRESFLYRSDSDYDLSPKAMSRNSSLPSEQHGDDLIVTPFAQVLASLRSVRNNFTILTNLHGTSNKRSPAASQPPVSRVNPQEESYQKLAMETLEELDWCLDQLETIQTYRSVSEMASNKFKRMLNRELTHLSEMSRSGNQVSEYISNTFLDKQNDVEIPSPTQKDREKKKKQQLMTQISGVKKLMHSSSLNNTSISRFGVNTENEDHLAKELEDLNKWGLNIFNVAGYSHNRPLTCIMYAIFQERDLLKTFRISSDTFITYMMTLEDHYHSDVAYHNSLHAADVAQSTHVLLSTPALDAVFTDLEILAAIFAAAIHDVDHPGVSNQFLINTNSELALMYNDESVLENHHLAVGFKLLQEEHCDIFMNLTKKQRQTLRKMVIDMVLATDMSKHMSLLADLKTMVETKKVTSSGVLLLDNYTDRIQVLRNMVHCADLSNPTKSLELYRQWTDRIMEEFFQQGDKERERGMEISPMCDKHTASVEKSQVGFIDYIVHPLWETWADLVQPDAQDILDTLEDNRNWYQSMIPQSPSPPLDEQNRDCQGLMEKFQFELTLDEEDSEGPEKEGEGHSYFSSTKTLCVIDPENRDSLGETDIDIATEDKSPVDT
Sequence of Cytochrome P450 2D6 (Homo sapiens) (P10635 whole entry, looked up): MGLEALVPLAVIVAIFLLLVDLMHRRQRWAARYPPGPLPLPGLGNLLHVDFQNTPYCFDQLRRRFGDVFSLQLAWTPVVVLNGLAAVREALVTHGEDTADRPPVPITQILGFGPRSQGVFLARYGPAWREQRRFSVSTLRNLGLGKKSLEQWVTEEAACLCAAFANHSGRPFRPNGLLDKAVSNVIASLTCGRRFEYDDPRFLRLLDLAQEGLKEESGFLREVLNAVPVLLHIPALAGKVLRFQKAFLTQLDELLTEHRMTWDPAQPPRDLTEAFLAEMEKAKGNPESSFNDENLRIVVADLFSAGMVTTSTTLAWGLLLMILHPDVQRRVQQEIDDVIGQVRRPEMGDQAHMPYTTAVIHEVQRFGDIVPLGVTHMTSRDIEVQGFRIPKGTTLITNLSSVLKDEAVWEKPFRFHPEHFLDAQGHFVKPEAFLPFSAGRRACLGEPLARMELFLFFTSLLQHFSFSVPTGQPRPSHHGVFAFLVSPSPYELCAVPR
Sequence of Cytochrome P450 1A2 (Homo sapiens) (P05177 whole entry, looked up): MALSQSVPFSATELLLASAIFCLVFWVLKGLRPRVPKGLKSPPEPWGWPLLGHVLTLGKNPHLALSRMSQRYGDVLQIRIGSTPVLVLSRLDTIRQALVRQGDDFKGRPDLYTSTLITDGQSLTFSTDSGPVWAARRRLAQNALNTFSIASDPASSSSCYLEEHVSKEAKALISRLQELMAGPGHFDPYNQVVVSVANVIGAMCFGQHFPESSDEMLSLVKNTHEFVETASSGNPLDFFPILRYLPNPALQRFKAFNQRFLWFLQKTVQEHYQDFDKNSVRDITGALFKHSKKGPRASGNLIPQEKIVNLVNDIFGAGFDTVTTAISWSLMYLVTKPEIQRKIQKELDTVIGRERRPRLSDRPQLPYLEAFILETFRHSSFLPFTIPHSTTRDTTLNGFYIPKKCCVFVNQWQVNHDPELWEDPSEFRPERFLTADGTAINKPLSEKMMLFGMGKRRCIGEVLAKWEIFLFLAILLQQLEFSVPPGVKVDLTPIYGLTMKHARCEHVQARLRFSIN
Sequence of Cytochrome P450 2C19 (Homo sapiens) (P33261 whole entry, looked up): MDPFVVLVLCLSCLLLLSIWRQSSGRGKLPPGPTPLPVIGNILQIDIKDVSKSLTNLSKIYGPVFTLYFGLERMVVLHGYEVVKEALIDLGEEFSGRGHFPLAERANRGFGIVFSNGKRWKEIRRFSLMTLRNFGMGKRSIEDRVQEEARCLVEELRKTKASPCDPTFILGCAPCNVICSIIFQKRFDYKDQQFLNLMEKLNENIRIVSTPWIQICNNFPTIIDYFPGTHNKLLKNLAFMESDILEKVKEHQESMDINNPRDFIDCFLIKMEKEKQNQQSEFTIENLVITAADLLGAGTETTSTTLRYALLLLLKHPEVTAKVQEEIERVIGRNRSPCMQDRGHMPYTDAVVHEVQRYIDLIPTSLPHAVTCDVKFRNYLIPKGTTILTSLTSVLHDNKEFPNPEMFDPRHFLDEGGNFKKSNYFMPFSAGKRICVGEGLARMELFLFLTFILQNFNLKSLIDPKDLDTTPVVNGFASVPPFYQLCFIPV
Sequence of Cytochrome P450 2C9 (Homo sapiens) (P11712 whole entry, looked up): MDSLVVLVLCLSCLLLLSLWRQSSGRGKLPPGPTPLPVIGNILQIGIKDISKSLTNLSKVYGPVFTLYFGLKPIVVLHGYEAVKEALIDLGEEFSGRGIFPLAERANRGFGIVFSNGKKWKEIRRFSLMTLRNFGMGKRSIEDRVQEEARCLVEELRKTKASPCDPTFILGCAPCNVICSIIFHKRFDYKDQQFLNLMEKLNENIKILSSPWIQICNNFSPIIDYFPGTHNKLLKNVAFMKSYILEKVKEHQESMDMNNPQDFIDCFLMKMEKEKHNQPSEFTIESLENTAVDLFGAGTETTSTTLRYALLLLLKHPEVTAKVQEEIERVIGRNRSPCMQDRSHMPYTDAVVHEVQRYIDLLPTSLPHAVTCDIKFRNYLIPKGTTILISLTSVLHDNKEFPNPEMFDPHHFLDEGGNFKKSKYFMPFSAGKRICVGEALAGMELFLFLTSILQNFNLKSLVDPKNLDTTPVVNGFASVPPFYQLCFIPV

O=C(c1cc(C(F)(F)F)cc(C(F)(F)F)c1)N1CCC[C@@]2(CCN(c3ccccc3)C2)C1
inactive: Potency [1] > 11.4 µM | activity change, negative = inhibition [2] 0.763% | Potency [3] | activity, negative = inhibition [4] 2.5% | Potency [5] > 46 µM | Potency [6] | Potency [7] | Potency [8] | activity change, negative = inhibition [9] -3.81% | outcome [10]
10.6%: max response [9, 16] | max response [9, 17]

O=C(c1ccco1)N1CCC2(CC1)CCN(C(c1ccccc1)c1ccccc1)CC2
active: Potency [8] 12.6 µM | Potency [12] 5.01 µM
15%: max response [9, 17]
7.88%: max response [9, 16]
inactive: Potency [1] > 11.4 µM | activity change, negative = inhibition [2] 0.867% | Potency [3] | activity, negative = inhibition [4] -7.63% | Potency [5] > 46 µM | Potency [6] | Potency [7] | Potency [11] | activity change, negative = inhibition [9] 3.39% | outcome [10]

COc1ccc(NC(=O)N2CCCC3(CCN(S(=O)(=O)c4ccccc4)CC3)C2)cc1
10.9%: max response [9, 17]
6.07%: max response [9, 16]
active: Potency [11] 7.94 µM
inactive: Potency [1] > 11.4 µM | activity change, negative = inhibition [2] -4.9% | Potency [3] | activity, negative = inhibition [4] -19% | Potency [5] > 46 µM | Potency [6] | Potency [7] | Potency [8] | activity change, negative = inhibition [9] 2.57% | outcome [10]

Cc1noc(C)c1C(=O)N1CCC2(CCCN(c3ccncc3)C2)CC1
inactive: Potency [1] > 11.4 µM | activity change, negative = inhibition [2] 6.75% | Potency [3] | activity, negative = inhibition [4] 8.27% | Potency [5] > 46 µM | Potency [6] | Potency [7] | Potency [8] | activity change, negative = inhibition [9] 5.44% | outcome [10]
23.4%: max response [9, 17]
15.3%: max response [9, 16]

O=C(c1cnccn1)N1CCC2(CC1)CN(C(c1ccccc1)c1ccccc1)C2
10.5%: max response [9, 17]
active: Potency [3] 25.1 µM | Potency [8] 12.6 µM | Potency [12] 6.31 µM
6.7%: max response [9, 16]
inactive: Potency [1] > 11.4 µM | activity change, negative = inhibition [2] -2% | activity, negative = inhibition [4] -4.86% | Potency [5] > 46 µM | Potency [6] | Potency [7] | Potency [11] | activity change, negative = inhibition [9] 1.71% | outcome [10]

COC(=O)N1CCC2(CC1)CN(c1ccccc1)C2
4.45%: max response [9, 16]
inactive: Potency [1] > 11.4 µM | activity change, negative = inhibition [2] -2.49% | Potency [3] | activity, negative = inhibition [4] 8.16% | Potency [5] > 46 µM | Potency [6] | Potency [7] | Potency [11] | activity change, negative = inhibition [9] -0.409% | outcome [10]
active: Potency [13] 6.31 µM
2.93%: max response [9, 17]

Cc1noc(C)c1C(=O)N1CCC2(CC1)CCN(c1ccncc1)CC2
inactive: Potency [1] > 11.4 µM | activity change, negative = inhibition [2] 10.3% | Potency [3] | activity, negative = inhibition [4] 8.12% | Potency [5] > 46 µM | Potency [6] | Potency [7] | Potency [8] | activity change, negative = inhibition [9] 1.45% | outcome [10]
12.2%: max response [9, 17]
9.32%: max response [9, 16]

COc1ccccc1CN1CCCC2(CCN(C(=O)c3c(C)noc3C)CC2)C1
17.9%: max response [9, 17]
14.6%: max response [9, 16]
inactive: Potency [1] > 11.4 µM | activity change, negative = inhibition [2] -9.04% | Potency [3] | activity, negative = inhibition [4] -7.32% | Potency [5] > 46 µM | Potency [6] | Potency [7] | Potency [8] | activity change, negative = inhibition [9] 1.7% | outcome [10]

COc1ccc(C(=O)N2CCC3(CCCN(CC(C)C)C3)CC2)cc1
26.9%: max response [9, 17]
inactive: Potency [1] > 11.4 µM | activity change, negative = inhibition [2] -7.24% | Potency [3] | activity, negative = inhibition [4] -5.73% | Potency [5] > 46 µM | Potency [6] | Potency [7] | Potency [8] | activity change, negative = inhibition [9] 2.63% | outcome [10]
21.1%: max response [9, 16]

O=C(c1cc(C(F)(F)F)cc(C(F)(F)F)c1)N1CCC[C@@]2(CCN(c3ncccn3)C2)C1
8.96%: max response [9, 16]
17.5%: max response [9, 17]
inactive: Potency [1] > 11.4 µM | activity change, negative = inhibition [2] 8.42% | Potency [3] | activity, negative = inhibition [4] -17.1% | Potency [5] > 46 µM | Potency [6] | Potency [7] | Potency [8] | activity change, negative = inhibition [9] 4.69% | outcome [10]

Cc1noc(C)c1C(=O)N1CCC2(CCN(Cc3ccccc3)CC2)CC1
19.5%: max response [9, 16]
22%: max response [9, 17]
inactive: Potency [1] > 11.4 µM | activity change, negative = inhibition [2] 6.02% | Potency [3] | activity, negative = inhibition [4] 1% | Potency [5] > 46 µM | Potency [6] | Potency [7] | Potency [14] | activation [15] -10.3% | activity change, negative = inhibition [9] 0.801% | outcome [10]

O=C(c1ccncc1)N1CCC2(CCN(Cc3ccncc3)CC2)CC1
14.3%: max response [9, 16]
inactive: Potency [1] > 11.4 µM | activity change, negative = inhibition [2] 7.83% | Potency [3] | activity, negative = inhibition [4] -5.41% | Potency [5] > 46 µM | Potency [6] | Potency [7] | Potency [8] | activity change, negative = inhibition [9] 4.23% | outcome [10]
23.1%: max response [9, 17]

COc1ccccc1CN1CCCC2(CCN(C(=O)c3ccncc3)CC2)C1
inactive: Potency [1] > 11.4 µM | activity change, negative = inhibition [2] -0.588% | activity, negative = inhibition [4] 1.91% | Potency [5] > 46 µM | Potency [6] | Potency [7] | Potency [8] | activation [15] 3.13% | activity change, negative = inhibition [9] 1.58% | outcome [10]
5.27%: max response [9, 16]
active: Potency [3] 20 µM | Potency [11] 6.31 µM | Potency [12] 3.16 µM
9.4%: max response [9, 17]

COCC(=O)N1CCC2(CCCN(c3ccncc3)C2)CC1
0.42%: max response [9, 17]
-7.49%: max response [9, 16]
inactive: Potency [1] > 11.4 µM | activity change, negative = inhibition [2] 3.93% | Potency [3] | activity, negative = inhibition [4] -8.03% | Potency [5] > 46 µM | Potency [6] | Potency [7] | Potency [8] | activity change, negative = inhibition [9] 3.88% | outcome [10]

— PubChem BioAssay (NCATS)
